Screens from PubChem.
Sampled rows, rich in hits. Any-hit rate of the full collection: about 19%.
RORg inh – qHTS for inhibitors of ROR gamma transcriptional activity. Nuclear receptor ROR-gamma (Mus musculus), P51450. Drosophila S2 Gal4-RORgamma UAS-luciferase reporter, 20 h. Potency, µM (titrated, usually from 53.6 µM), without a hit: top-dose activity change, negative = inhibition, most hits filed as inhibitors. hit rate 5.4% among 310,000. AID 2551, 2010; note: nearly all actives have a fitted effect of over 60% in size
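Schneider cells (Drosophila), stable Gal4 DBD–ROR gamma + UAS-luc; 1 hr cmpd preincubation; Cu2+ induction 700 uM final; 20 hr ambient; luminescence.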
TDP1 block – qHTS Assay for Inhibitors of Tyrosyl-DNA Phosphodiesterase (TDP1) | hit rate 0.28% among 350,000 | Potency, µM (series often up to 130 µM), inactives show at the highest dose activity change, negative = inhibition, hits mostly inhibitors | Tyrosyl-DNA phosphodiesterase 1 (Homo sapiens), Q9NUW8 | AID 485290, 2010 | recombinant TDP1, AlphaScreen DNA substrate cleavage; note: nearly all actives have a fitted effect of over 40% in size
Target sequence (Q9NUW8 whole entry, looked up): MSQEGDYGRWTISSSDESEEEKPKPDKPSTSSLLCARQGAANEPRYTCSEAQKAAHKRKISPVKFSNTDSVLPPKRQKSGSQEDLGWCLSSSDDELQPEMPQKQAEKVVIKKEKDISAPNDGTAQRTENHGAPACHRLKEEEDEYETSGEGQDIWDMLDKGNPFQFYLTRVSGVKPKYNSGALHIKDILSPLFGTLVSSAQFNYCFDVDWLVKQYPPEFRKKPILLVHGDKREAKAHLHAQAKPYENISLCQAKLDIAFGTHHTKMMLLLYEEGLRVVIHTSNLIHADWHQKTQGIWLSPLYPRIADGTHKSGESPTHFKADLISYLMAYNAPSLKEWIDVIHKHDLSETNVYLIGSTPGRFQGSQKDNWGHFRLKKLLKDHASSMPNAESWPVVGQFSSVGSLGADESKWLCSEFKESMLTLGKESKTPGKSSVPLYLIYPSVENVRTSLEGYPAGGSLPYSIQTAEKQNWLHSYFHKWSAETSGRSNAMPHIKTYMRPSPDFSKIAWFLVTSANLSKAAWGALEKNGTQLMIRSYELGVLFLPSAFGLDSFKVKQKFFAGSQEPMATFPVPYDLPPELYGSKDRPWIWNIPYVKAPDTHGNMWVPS
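Compounds were preincubated with Tdp1 (1 nM final) for 15 min at room temperature before substrate (15 nM final) started a 5 min reaction; beads (10 ug/ml final) were then added for 10 min before AlphaScreen detection.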
VP16 counter – VP16 counterscreen qHTS for inhibitors of ROR gamma transcriptional activity. hit rate 3.5% among 310,000. AID 2546, 2010. Potency, µM (doses to about 53.6 µM), for inactives: top-dose activity, negative = inhibition, hits mostly inhibitors. Drosophila S2 Gal4-VP16 UAS-luciferase, luminescence, 20 h;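 note: Gal4-VP16 expression switched on by copper sulfate through the metallothionein promoter; nearly all actives have a fitted effect of over 50% in size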
DT40 TDP1 CPT – qHTS for Inhibitors of human tyrosyl-DNA phosphodiesterase 1 (TDP1): qHTS in cells in presence of CPT. chicken DT40 Tdp1-/-;hTDP1 cells + 20 nM CPT, ATP luminescence, 48 h. Potency, µM (doses to about 46.2 µM), for inactives: at the highest dose activity change, negative = growth inhibition, actives largely listed as inhibitors. hit rate 12% among 420,000. AID 686979, 2013; note: nearly all actives have a fitted effect of over 55% in size
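Chicken DT40 Tdp1-/- cells stably complemented with human TDP1 were seeded at 400 cells/well in medium containing 20 nM camptothecin, exposed to pin-transferred compounds, and grown at 37 °C for at least 48 hr. Viability was read as ATP luminescence.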
TDP1 cell noCPT – qHTS for Inhibitors of human tyrosyl-DNA phosphodiesterase 1 (TDP1): qHTS in cells in absence of CPT | DT40 Tdp1-/- hTDP1 cells, no CPT, ATP luminescence, 48 h | Potency, µM (titrated, usually from 46.2 µM), for the others: at the top dose activity change, negative = growth inhibition, actives largely listed as inhibitors | hit rate 15% among 420,000; note: nearly all actives have a fitted effect of over 55% in size
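Camptothecin absent (DMSO only). Human TDP1-complemented DT40 knockout cells, 400 cells/well, 37 °C for minimum 48 hr; ATP measured via CellTiter-Glo, 30 min dark incubation, luminescence.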
* hit, by the source's call; ! = a repeat was not active; [ ] = dose if it differs, or a comment. Calls come from the whole dose curve; as a rule, active = well fitted curve in the direction sought with a large enough effect; inconclusive = small, poorly fitted or top-dose-only effect, or another doubt; inactive = no such curve, though single readings can be large; an effect the other way counts as inactive or inconclusive. % is set by controls: 0 for no effect and ±100 for the full control effect; potency is the fitted concentration of half-maximal effect.

Screening O=C1NC(=S)NC(=O)C1=Cc1c(Cl)cccc1Cl returned DT40 TDP1 CPT 10.3µM* and TDP1 cell noCPT 16.4µM*.
`CCOC(=O)[C@]12Cc3cc(OC)ccc3[C@H]1N(CCC(=O)OC)C(=O)c1cc(OC)ccc12` gave DT40 TDP1 CPT inconclusive and TDP1 cell noCPT 14.6µM*.
For CC(Cc1ccccc1Sc1ccccc1O)N(C)C (centres undefined) the results were RORg inh 27.9%, TDP1 block -1.8%, VP16 counter -4.7%, DT40 TDP1 CPT inconclusive and TDP1 cell noCPT 11.6µM*.
`Cc1ccc(CN2C3CCCC2CC(NC(=S)NCc2ccccc2)C3)cc1` (centres undefined) gave RORg inh 2.82µM*, VP16 counter 17.8µM*, DT40 TDP1 CPT inconclusive and TDP1 cell noCPT inconclusive.
For COc1cccc(C(=O)c2c(N)c(-c3nc(-c4ccccc4)cs3)c3ccccn23)c1 the results were TDP1 block 0.0%, DT40 TDP1 CPT inconclusive and TDP1 cell noCPT 20.6µM*.
CC(C)CCNC(=O)Cn1c(=O)oc2cc(S(=O)(=O)N3CCc4ccccc43)ccc21 was read as RORg inh 31.5%, TDP1 block 2.5%, VP16 counter 8.6%, DT40 TDP1 CPT inconclusive and TDP1 cell noCPT inconclusive.
`CCC(c1nnnn1C1CCCC1)N1CCC2(CC1)C(=O)NCN2c1ccccc1` (centres undefined) gave DT40 TDP1 CPT inconclusive and TDP1 cell noCPT -23.9%.
For CC(CN1CCOCC1)C(C#N)(c1ccccc1)c1ccccc1 (centres undefined) the results were DT40 TDP1 CPT -22.4% and TDP1 cell noCPT inconclusive.
Screening CC[N+](C)(CC)CCCCOc1ccc2c(c1)C(=O)c1cc(OCCCC[N+](C)(CC)CC)ccc1-2 returned RORg inh 32.3%, TDP1 block -5.6%, VP16 counter -2.8%, DT40 TDP1 CPT inconclusive and TDP1 cell noCPT 29.1µM*.
For COC(=O)C1=C(c2ccc(-c3ccccc3)c(F)c2)C[C@@H]2CC[C@H]1N2C(=O)NCc1cc(C)oc1C(F)(F)F the results were TDP1 block 2.0%, DT40 TDP1 CPT inconclusive and TDP1 cell noCPT 14.6µM*.
Screening CC(C)(C)c1cc(C=C(C#N)C#N)cc(C(C)(C)C)c1O returned TDP1 block 12.1%, DT40 TDP1 CPT 0.651µM* and TDP1 cell noCPT 0.651µM*.
`COP(=O)(OC)c1nc(-c2cccc3ccccc23)oc1NCCc1ccccc1` gave RORg inh -23.7%[10 µM], TDP1 block -1.1%, VP16 counter 3.2%, DT40 TDP1 CPT inconclusive and TDP1 cell noCPT inconclusive.
`O=c1[nH]c(=O)n(-c2ccc(Cl)cc2)c(O)c1C=NCCN1CCCCC1` gave RORg inh 17.5%, TDP1 block 2.5%, VP16 counter 0.4%, DT40 TDP1 CPT -8.8% and TDP1 cell noCPT 0.2%.
Screening CN(C)CCN(C)CCc1ccc(Cl)c(Cl)c1 returned RORg inh -17.3%, TDP1 block 9.8%, VP16 counter -12.6%, DT40 TDP1 CPT 16.4µM* and TDP1 cell noCPT 20.6µM*.
For CC1CN=C(Nc2ccccc2)S1 (centres undefined) the results were RORg inh -28.7%, TDP1 block 3.2%, VP16 counter inconclusive, DT40 TDP1 CPT 3.9% and TDP1 cell noCPT -3.5%.
CC(=O)c1cc(C(C)=O)c(C)[n+](C)c1C was read as RORg inh 14.8%, TDP1 block -2.6%, VP16 counter 5.9%, DT40 TDP1 CPT -0.7% and TDP1 cell noCPT -9.8%.
Screening CCC/C=C/C=C/C(=O)OC1/C(=C/C(=O)OC)CC2CC(C(C)O)OC(=O)CC(O)CC3CC(OC(C)=O)C(C)(C)C(O)(CC4C/C(=C/C(=O)OC)CC(/C=C\C(C)(C)C1(O)O2)O4)O3 (centres undefined) returned RORg inh 1.9% and VP16 counter -28.7%.
CC(=O)OCOCC(=O)OCO[P+](=O)C(OCOC(C)=O)c1cc([N+](=O)[O-])ccc1Oc1ccc(Br)cc1 (centres undefined) was read as TDP1 block 1.2%.
`CCC12C=CCN3CCC4(c5ccc(OC)cc5N(C)C4[C@@](O)(C(=O)OC)C1OC(C)=O)C32` (some centres undefined) gave RORg inh -4.9%, TDP1 block 8.9%[56.1 µM], VP16 counter -0.3%, DT40 TDP1 CPT -5.5% and TDP1 cell noCPT -10.2%.
COC(=O)C1=C(c2ccc3ccccc3c2)C[C@@H]2CC[C@H]1N2C(=O)NCCNC(C)=O was read as TDP1 block 1.2%, DT40 TDP1 CPT 9.7% and TDP1 cell noCPT -7.4%.
For Cc1ccccc1N1C(=O)NC(=O)/C(=C/c2ccc(N3CCOCC3)o2)C1=O the results were RORg inh 4.0%, TDP1 block 5.9%, VP16 counter -7.6%, DT40 TDP1 CPT 1.5% and TDP1 cell noCPT -13.3%.
O=C(Cc1c[nH]c2ccccc12)NNCc1ccc(N(CCCl)CCCl)cc1 was read as DT40 TDP1 CPT 0.517µM* and TDP1 cell noCPT 0.92µM*.
`CC(=O)O[C@@]12CO[C@@H]1C[C@H](OC1OCC(O)C(O)C1O)[C@@]1(C)C(=O)[C@H](O)C3=C(C)[C@@H](OC(=O)[C@H](O)[C@@H](NC(=O)c4ccccc4)c4ccccc4)C[C@@](O)([C@@H](OC(=O)c4ccccc4)C12)C3(C)C` (some centres undefined) gave RORg inh 8.8%, VP16 counter -20.0%, DT40 TDP1 CPT 1.16µM* and TDP1 cell noCPT 1.03µM*.
Screening CCN1C(=O)NC(=O)/C(=C\c2cn(CC(=O)O)c3ccccc23)C1=O returned RORg inh -22.6% and VP16 counter -6.7%.
`O=C(CSc1oc(-c2ccccc2)nc1S(=O)(=O)c1ccc(Cl)cc1)Nc1ccc(F)cc1` gave TDP1 block 8.8%, DT40 TDP1 CPT 10.3µM* and TDP1 cell noCPT inconclusive.
For Cc1cccc(NC(=O)C(C)N2CC=C(c3ccccc3)CC2)c1 (centres undefined) the results were RORg inh 10.9%, TDP1 block 3.5%, VP16 counter -4.5%, DT40 TDP1 CPT inconclusive and TDP1 cell noCPT inconclusive.
